# “And” between values parts separate entries of the source, which are not always exact repeats. Equal values may be shown once. Some structures have more than one record in an assay (separate samples or runs), and their calls can disagree. The source made the active and inactive calls. Rule for the calls: active = hit-call score of the fitted dose curve at least 0.9, where 1 is the maximum; inactive = score below 0.9.
# How the values were obtained:
# [1] = ATG_AP_1_CIS: Attagene CIS-FACTORIAL HepG2 Assay for human Activator Protein 1 (AP-1) (AID 2282931); settings: HepG2 Attagene cis-factorial AP-1 reporter mRNA; actives raise or lower the signal
# In short: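 Readout is reporter transcript level from endogenous transcription factor activity, quantified by RT-PCR with fluorescent primer extension and capillary electrophoresis. Transiently transfected HepG2 cells, 24 h exposure. Curves fitted both directions versus DMSO.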
# [2] = ATG_AP_2_CIS: Attagene CIS-FACTORIAL HepG2 Assay for human Activator Protein 2 (AP-2) (AID 2282932); settings: HepG2 AP-2 cis-reporter, Attagene transcription factor profiling; actives raise or lower the signal
# In short: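 HepG2, transient MRTU transfection, cis-regulated reporters; 24 h compound exposure; RNA isolated, RT-PCR, 6-FAM labelling, HpaI digest, CE fluorescence. DMSO = negative control/baseline, bidirectional fit.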
# [3] = ATG_BRE_CIS: Attagene CIS-FACTORIAL HepG2 Assay for human Bone Morphogenetic Protein (BMP) Response Element (BRE) (AID 2282933); settings: HepG2 BMP response element reporter, Attagene transcription factor profiling; actives raise or lower the signal
# In short: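 HepG2 cells transiently transfected with multiplexed cis-element reporter units were dosed with chemical for 24 h. Reporter mRNA was measured by RT-PCR with fluorescent labelling, HpaI digestion and capillary electrophoresis; bidirectional fitting relative to DMSO.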
# [4] = molecular target: Retinoic acid receptor alpha (Homo sapiens) (UniProt P10276); test: ATG_DR5_RAR_CIS: Attagene CIS-FACTORIAL HepG2 Assay for human Retinoic Acid Receptor Alpha (RARE), DR5 submotif (AID 2282934); settings: HepG2 Attagene cis-factorial RARE DR5 reporter, mRNA; actives raise or lower the signal;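 for AC50: reporter responds to endogenous RAR alpha beta and gamma in HepG2 not RARA alone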
# Sequence of Retinoic acid receptor alpha (Homo sapiens) (P10276 whole entry, looked up): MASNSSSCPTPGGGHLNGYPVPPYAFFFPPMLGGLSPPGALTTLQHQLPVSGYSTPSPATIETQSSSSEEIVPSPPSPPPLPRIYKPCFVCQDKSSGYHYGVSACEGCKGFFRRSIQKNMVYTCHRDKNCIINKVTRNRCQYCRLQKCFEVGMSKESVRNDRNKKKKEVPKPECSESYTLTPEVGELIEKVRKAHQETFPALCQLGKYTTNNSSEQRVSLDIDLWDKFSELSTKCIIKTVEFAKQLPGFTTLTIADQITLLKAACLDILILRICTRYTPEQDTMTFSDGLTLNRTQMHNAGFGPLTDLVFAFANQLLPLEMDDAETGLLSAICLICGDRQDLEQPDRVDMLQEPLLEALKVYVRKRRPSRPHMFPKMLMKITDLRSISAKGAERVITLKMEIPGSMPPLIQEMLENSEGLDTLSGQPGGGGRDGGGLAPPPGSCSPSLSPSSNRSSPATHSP
# In short: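 Transient MRTU transfection of HepG2; 24 h compound treatment; TriZol RNA, oligo(dT) RT, PCR, FAM labelling, capillary electrophoresis. Bidirectional fit vs DMSO. Endogenous TF activity at DR5 RARE.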
# [5] = molecular target: Transcription factor E2F1 (Homo sapiens) (UniProt Q01094); test: ATG_E2F_CIS: Attagene CIS-FACTORIAL HepG2 Assay for human E2F Transcription Factor 1 (AID 2282935); settings: HepG2 Attagene cis-reporter, E2F reporter RNA transcripts; actives raise or lower the signal
# Sequence of Transcription factor E2F1 (Homo sapiens) (Q01094 whole entry, looked up): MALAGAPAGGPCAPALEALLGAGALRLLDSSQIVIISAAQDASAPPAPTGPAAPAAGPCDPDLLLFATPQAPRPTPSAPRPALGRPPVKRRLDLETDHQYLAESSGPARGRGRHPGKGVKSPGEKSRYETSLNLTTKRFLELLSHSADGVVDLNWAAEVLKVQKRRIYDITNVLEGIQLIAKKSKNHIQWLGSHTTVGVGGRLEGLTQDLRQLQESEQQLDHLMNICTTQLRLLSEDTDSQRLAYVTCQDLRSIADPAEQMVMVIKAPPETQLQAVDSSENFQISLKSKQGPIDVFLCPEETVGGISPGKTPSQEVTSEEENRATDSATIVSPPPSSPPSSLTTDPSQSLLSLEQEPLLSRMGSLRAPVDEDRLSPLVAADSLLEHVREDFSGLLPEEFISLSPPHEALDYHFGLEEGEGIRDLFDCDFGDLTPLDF
# In short: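 Cis-element reporter mRNA induction in transiently transfected HepG2, 24 h exposure. Activity fitted in both directions relative to DMSO negative control.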
# [6] = ATG_E_Box_CIS: Attagene CIS-FACTORIAL HepG2 Assay for human Enhancer Box (E-box) (AID 2282936); settings: HepG2 E-box cis-reporter transcription, actives raise or lower the signal
# In short: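 Cells: HepG2 (human liver), transient MRTU transfection. Exposure 24 h. RNA → oligo(dT) RT → PCR → 6-FAM label → HpaI → CE. Activity fitted both directions relative to DMSO.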
# [7] = ATG_M_61_CIS: Attagene CIS-FACTORIAL HepG2 Assay for M61 Transcription Factor (Internal Marker) (AID 2282937); settings: HepG2 Attagene CIS-FACTORIAL M61 internal marker reporter; actives raise or lower the signal
# In short: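 Readout is reporter mRNA by RT-PCR, fluorescent primer extension and capillary electrophoresis, with gain or loss fitted relative to DMSO. Transfected HepG2 cells carrying endogenous-TF-driven cis reporters were exposed to chemicals for 24 hours.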
# [8] = ATG_EGR_CIS: Attagene CIS-FACTORIAL HepG2 Assay for human Early Growth Response 1 (EGR1) (AID 2282938); settings: HepG2 Attagene CIS-FACTORIAL EGR reporter mRNA; actives raise or lower the signal
# In short: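 After 24 h compound exposure, RNA from reporter-transfected HepG2 cells was reverse-transcribed, PCR-amplified, fluorescently labelled and resolved by capillary electrophoresis. EGR1 reporter transcript changes, up or down, were fitted against DMSO, reflecting endogenous transcription-factor activity.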
# [9] = ATG_M_19_CIS: Attagene CIS-FACTORIAL HepG2 Assay for M19 Transcription Factor (Internal Marker) (AID 2282939); settings: HepG2 Attagene CIS-FACTORIAL M19 internal marker reporter; actives raise or lower the signal
# In short: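 HepG2 cells transiently transfected with cis-regulated multiple reporter transcription units were dosed for 24 h; reporter mRNA was quantified by RT-PCR, 6-FAM primer-extension labelling, HpaI digestion and capillary electrophoresis, with bidirectional fitting against DMSO baseline.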
# [10] = ATG_ERE_CIS: Attagene CIS-FACTORIAL HepG2 Assay for Estrogen Response Element (ERE) (AID 2282940); settings: HepG2 ERE cis-reporter, Attagene RNA transcript; actives raise or lower the signal
# In short: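 HepG2 cells transiently transfected with cis-promoter-driven multiplexed reporter transcription units report endogenous TF activity. After 24 h compound exposure, reporter mRNA is quantified by RT-PCR with capillary electrophoresis fluorescence; bidirectional fitting versus DMSO baseline.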
SMILES,outcome [1],AC50 [2],AC50 [3],outcome [4],outcome [5],AC50 [6],outcome [7],AC50 [8],outcome [9],outcome [10],outcome [2],outcome [3],outcome [6],outcome [8],AC50 [1],AC50 [10],AC50 [4]
Oc1c(I)cc(I)cc1I,inactive,63.7 µM (active),43.2 µM (active),inactive,inactive,4.99 µM (active),inactive,71.1 µM (active),inactive,inactive,,,,,,,
C[C@@H](Oc1ccc(Cl)cc1Cl)C(=O)O,inactive,,,inactive,inactive,,inactive,,inactive,inactive,inactive,inactive,inactive,inactive,,,
O=[N+]([O-])c1ccc(O)c([N+](=O)[O-])c1,inactive,,,inactive,,,inactive,,inactive,inactive,inactive,inactive,inactive,inactive,,,
O=C(OC1CCCCC1)c1ccccc1C(=O)OC1CCCCC1,,,67.5 µM (active),inactive,,,inactive,25.1 µM (active),inactive,,inactive,,inactive,,38.1 µM (active),29.2 µM (active),
N#CCCO,inactive,,,inactive,inactive,,inactive,,inactive,inactive,inactive,inactive,inactive,inactive,,,
CCCCCCCCCl,inactive,,,inactive,,,inactive,,inactive,inactive,inactive,inactive,inactive,inactive,,,
O=[N+]([O-])c1ccc2c3c(cccc13)CC2,inactive,,,inactive,inactive,,inactive,,inactive,inactive,inactive,inactive,inactive,inactive,,,
CN(C)P(=O)(N(C)C)N(C)C,inactive,,,inactive,inactive,,inactive,,inactive,inactive,inactive,inactive,inactive,inactive,,,
CCC(C)(C)c1ccc(O)c(C(C)(C)CC)c1,,,,,,,inactive,,inactive,inactive,inactive,inactive,inactive,inactive,12.8 µM (active),,5.73 µM (active)
COS(=O)(=O)c1ccc(C)cc1,inactive,,,inactive,inactive,,inactive,,inactive,inactive,inactive,inactive,inactive,inactive,,,
CCCCCCCCC(=O)NCc1ccc(O)c(OC)c1,inactive,,171 µM (active),inactive,inactive,,inactive,,inactive,inactive,inactive,,inactive,inactive,,,
COP(=O)(OC)O/C(=C\Cl)c1cc(Cl)c(Cl)cc1Cl,,26.9 µM (active),70.3 µM (active),inactive,inactive,,inactive,37 µM (active),inactive,,,,inactive,,62.4 µM (active),4.11 µM (active),
O=Cc1cccc(Oc2ccccc2)c1,inactive,,,inactive,inactive,,inactive,,inactive,inactive,inactive,inactive,inactive,inactive,,,
CC(Br)C(=O)O (centres undefined),inactive,,,inactive,inactive,,inactive,,inactive,inactive,inactive,inactive,inactive,inactive,,,
NC(=S)Nc1ccccc1,inactive,,,inactive,,,inactive,,inactive,,inactive,inactive,inactive,inactive,,39.2 µM (active),
CCOP(=S)(OCC)SCSP(=S)(OCC)OCC,inactive,,,inactive,inactive,,inactive,,inactive,,inactive,inactive,inactive,inactive,,6.47 µM (active),
Oc1ccc(-c2ccccc2)cc1,inactive,26.8 µM (active),,,inactive,169 µM (active),inactive,68.5 µM (active),inactive,,,inactive,,,,2.15 µM (active),154 µM (active)
OCC(O)CCl (centres undefined),inactive,,,inactive,,,inactive,,inactive,inactive,inactive,inactive,inactive,inactive,,,
Cn1sc(Cl)cc1=O,inactive,,,inactive,,,inactive,,inactive,inactive,inactive,inactive,inactive,inactive,,,
ClC1(Cl)C2(Cl)C3(Cl)C4(Cl)C(Cl)(Cl)C5(Cl)C3(Cl)C1(Cl)C5(Cl)C24Cl (centres undefined),inactive,,,inactive,inactive,,inactive,,inactive,inactive,inactive,inactive,inactive,inactive,,,
CC12CC1(C)C(=O)N(c1cc(Cl)cc(Cl)c1)C2=O (centres undefined),inactive,,,,inactive,,inactive,,inactive,,inactive,inactive,inactive,inactive,,,
Clc1ccc(COC(Cn2ccnc2)c2ccc(Cl)cc2Cl)cc1 (centres undefined),inactive,,,inactive,inactive,,inactive,,inactive,inactive,inactive,inactive,inactive,inactive,,,
COC(=O)Cc1ccccc1,inactive,,,inactive,inactive,,inactive,,inactive,inactive,inactive,inactive,inactive,inactive,,,
Nc1ccc(N=Nc2ccc(-c3ccc(N=Nc4c(S(=O)(=O)O)cc5cc(S(=O)(=O)O)c(N=Nc6ccccc6)c(O)c5c4N)cc3)cc2)c(N)c1,inactive,,4.8 µM (active),inactive,inactive,,inactive,,inactive,,inactive,,inactive,inactive,,24.8 µM (active),
O=[N+]([O-])c1c(Cl)c(Cl)cc(Cl)c1Cl,inactive,,,inactive,inactive,,inactive,,inactive,inactive,inactive,inactive,inactive,inactive,,,

SMILES,outcome [1],AC50 [2],AC50 [3],outcome [4],outcome [5],AC50 [6],outcome [7],AC50 [8],outcome [9],outcome [10],outcome [2],outcome [3],outcome [6],outcome [8],AC50 [1],AC50 [10],AC50 [4]
Cc1cc(Cl)ccc1O[C@H](C)C(=O)O,inactive,,,inactive,,,inactive,,inactive,inactive,inactive,inactive,inactive,inactive,,,
COc1cc(-c2ccc(N)c(OC)c2)ccc1N,inactive,,,,,43.2 µM (active),inactive,27.9 µM (active),inactive,,inactive,inactive,inactive,inactive,,,2.98 µM (active) and 19.8 µM (active)
CCc1ccccc1N,inactive,,,inactive,inactive,,inactive,,inactive,inactive,inactive,inactive,inactive,inactive,,,
O=C(Cc1ccccc1)c1ccccc1,inactive,,,inactive,inactive,,inactive,,inactive,,inactive,inactive,inactive,inactive,,24.9 µM (active),
CCCCCCCCSC(=O)Oc1cc(Cl)nnc1-c1ccccc1,,,,,inactive,,inactive,,inactive,inactive,inactive,inactive,inactive,inactive,122 µM (active),,100 µM (active)
BrCCBr,inactive,,,inactive,inactive,,inactive,,inactive,inactive,inactive,inactive,inactive,inactive,,,
Cc1ccccc1N,inactive,,,,inactive,,inactive,,inactive,,inactive,inactive,inactive,inactive,,,
CC(C)(c1ccccc1)c1ccc(O)c(C(C)(C)c2ccccc2)c1,,,,,,16.9 µM (active),inactive,9.29 µM (active),inactive,,inactive,inactive,,,7.38 µM (active),5.86 µM (active),2.85 µM (active)
ClC(Cl)=C(Cl)C(Cl)=C(Cl)Cl,inactive,165 µM (active),,inactive,,,inactive,131 µM (active),inactive,inactive,,inactive,inactive,,,,
C1CCC(NC2CCCCC2)CC1,inactive,,,inactive,inactive,,inactive,,inactive,,inactive,inactive,inactive,inactive,,28.8 µM (active),
CC(C)C1CCC(Cc2ccc(Cl)cc2)C1(O)Cn1cncn1 (centres undefined),,,11 µM (active),inactive,,,inactive,,inactive,inactive,inactive,,inactive,inactive,17.5 µM (active),,
N#CN=C(N)N,inactive,,,inactive,inactive,,inactive,,inactive,inactive,inactive,inactive,inactive,inactive,,,
O=C(O)Cc1ccccc1,inactive,,,inactive,,,inactive,,inactive,inactive,inactive,inactive,inactive,inactive,,,
CC(=O)[O][Hg][c]1ccccc1,inactive,,,,inactive,,inactive,4.73 µM (active),inactive,inactive,inactive,inactive,inactive,,,,1.24 µM (active)
ClCc1cccnc1,inactive,,,,inactive,,inactive,58.6 µM (active),inactive,inactive,inactive,inactive,inactive,,,,
CNC,inactive,,,,inactive,,inactive,,inactive,inactive,inactive,inactive,inactive,inactive,,,
COc1cc(OC)nc(NC(=O)NS(=O)(=O)c2ncccc2C(=O)N(C)C)n1,inactive,,,,inactive,,inactive,,inactive,inactive,inactive,inactive,inactive,inactive,,,
CCC[CH2][Sn]([Cl])([Cl])[Cl],inactive,,,,inactive,,inactive,,inactive,inactive,inactive,inactive,inactive,inactive,,,
Clc1ccc(C2(Cn3cncn3)CC(Br)CO2)c(Cl)c1 (centres undefined),,,99.5 µM (active),,inactive,,inactive,,inactive,,inactive,,inactive,inactive,35.5 µM (active),2.54 µM (active),
CC(=O)OC(c1ccccc1)C(Cl)(Cl)Cl (centres undefined),inactive,,,,inactive,,inactive,,inactive,,inactive,inactive,inactive,inactive,,73.8 µM (active),
O=C1CCCN1,inactive,,,,inactive,,inactive,,inactive,inactive,inactive,inactive,inactive,inactive,,,
COP(=O)(OC)OC,inactive,,,,inactive,,inactive,,inactive,inactive,inactive,inactive,inactive,inactive,,,
ClCc1ccccn1,inactive,,,,inactive,,inactive,,inactive,inactive,inactive,inactive,inactive,inactive,,,
CC(=[OH+])/C=C(/C)[O-].CC(=[OH+])/C=C(/C)[O-].CC(=[OH+])/C=C(/C)[O-].[Fe],inactive,,,,inactive,,inactive,,inactive,inactive,inactive,inactive,inactive,inactive,,,
